In the supplement of paper PMC7411054:
Counter-ions that a name gives are not always drawn.

Assays:
Assay in all cases: phenotypically active (imaging signature differs from DMSO and reproducible) at any of 0.3-9 uM (binary (1 = active, 0 = inactive)); higher = active
Details in all cases: treatment time: 24 h
[1] = system: A549-ACTB-RAB5A
Procedure, shortened: (§1)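 Live-cell features were measured per well and normalised to solvent control wells after fifteen gene-edited A549, HepG2 and WPMY1 reporter lines had been treated for 24 h at 0.3, 1, 3 or 9 µM in four wells each. A condition was deviating when ≥3 of 4 wells sat beyond the 95th percentile of control Euclidean distances. It was reproducible when the median replicate Pearson correlation exceeded the 95th percentile of non-replicates. Phenotypic activity demanded both.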

[2] = system: A549-CANX-COX4
Procedure, shortened: as §1

[3] = system: A549-GM130-SQSTM1
Procedure, shortened: as §1

[4] = system: A549-TP53BP1-CLTA
Procedure, shortened: as §1

[5] = system: A549-TUBA1B-RELA
Procedure, shortened: as §1

[6] = system: HepG2-ACTB-RAB5A
Procedure, shortened: as §1

[7] = system: HepG2-CANX-COX4
Procedure, shortened: as §1

[8] = system: HepG2-GM130-SQSTM1
Procedure, shortened: as §1

[9] = system: HepG2-TP53BP1-CLTA
Procedure, shortened: as §1

[10] = system: HepG2-TUBA1B-RELA
Procedure, shortened: as §1

[11] = system: WPMY1-ACTB-RAB5A
Procedure, shortened: as §1

[12] = system: WPMY1-CANX-COX4
Procedure, shortened: as §1

[13] = system: WPMY1-GM130-SQSTM1
Procedure, shortened: as §1

[14] = system: WPMY1-TP53BP1-CLTA
Procedure, shortened: as §1

[15] = system: WPMY1-TUBA1B-RELA
Procedure, shortened: as §1

Measured: phenotypically active

CC1(C)CCC(c2ccc(Cl)cc2)=C(CN2CCN(c3ccc(C(=O)NS(=O)(=O)c4ccc(N[C@H](CCN5CCOCC5)CSc5ccccc5)c(S(=O)(=O)C(F)(F)F)c4)cc3)CC2)C1 [navitoclax]
inactive: [1] 0 | [2] 0 | [3] 0 | [4] 0 | [5] 0 | [6] 0 | [7] 0 | [8] 0 | [9] 0 | [10] 0 | [11] 0 | [12] 0 | [13] 0 | [14] 0 | [15] 0

CC(=O)c1ccc(S(=O)(=O)NC(=O)NC2CCCCC2)cc1 [acetohexamide]
inactive: [1] 0 | [2] 0 | [3] 0 | [4] 0 | [5] 0 | [6] 0 | [7] 0 | [8] 0 | [9] 0 | [10] 0 | [11] 0 | [12] 0 | [13] 0 | [14] 0 | [15] 0

COc1ccc(C2(CNC(=O)c3ccc(NC(=O)c4ccco4)cc3)CCOCC2)cc1
inactive: [1] 0 | [2] 0 | [3] 0 | [4] 0 | [5] 0 | [6] 0 | [7] 0 | [8] 0 | [9] 0 | [10] 0 | [11] 0 | [12] 0 | [13] 0 | [14] 0 | [15] 0

CCN[C@H]1C[C@H](C)S(=O)(=O)c2sc(S(N)(=O)=O)cc21 [dorzolamide]
inactive: [1] 0 | [2] 0 | [3] 0 | [4] 0 | [5] 0 | [6] 0 | [7] 0 | [8] 0 | [9] 0 | [10] 0 | [11] 0 | [12] 0 | [13] 0 | [14] 0 | [15] 0

C[C@H](CCC(=O)NCC(=O)O)[C@H]1CC[C@H]2[C@@H]3[C@H](O)C[C@@H]4C[C@H](O)CC[C@]4(C)[C@H]3C[C@H](O)[C@]12C [Glycocholic acid]
inactive: [1] 0 | [2] 0 | [3] 0 | [4] 0 | [5] 0 | [6] 0 | [7] 0 | [8] 0 | [9] 0 | [10] 0 | [11] 0 | [12] 0 | [13] 0 | [14] 0 | [15] 0

CO[C@@]12[C@H](COC(N)=O)C3=C(C(=O)C(C)=C(N)C3=O)N1C[C@@H]1N[C@@H]12 [mitomycin]
inactive: [1] 0 | [2] 0 | [3] 0 | [4] 0 | [5] 0 | [6] 0 | [7] 0 | [8] 0 | [9] 0 | [10] 0 | [11] 0 | [12] 0 | [13] 0 | [14] 0 | [15] 0

Cc1cc(/N=N/c2cc(S(=O)(=O)O)c(C)cc2C)c(N)cc1O [Ischemin sodium salt]
inactive: [1] 0 | [2] 0 | [3] 0 | [4] 0 | [5] 0 | [6] 0 | [7] 0 | [8] 0 | [9] 0 | [10] 0 | [11] 0 | [12] 0 | [13] 0 | [14] 0 | [15] 0

C1CCN2C[C@@H]3C[C@@H](CN4CCCC[C@@H]34)[C@H]2C1 [Sparteine (-)]
inactive: [1] 0 | [2] 0 | [3] 0 | [4] 0 | [5] 0 | [6] 0 | [7] 0 | [8] 0 | [9] 0 | [10] 0 | [11] 0 | [12] 0 | [13] 0 | [14] 0 | [15] 0

OC[C@H]1O[C@@H](Oc2ccc(O)cc2)[C@H](O)[C@@H](O)[C@@H]1O [Arbutin]
inactive: [1] 0 | [2] 0 | [3] 0 | [4] 0 | [5] 0 | [6] 0 | [7] 0 | [8] 0 | [9] 0 | [10] 0 | [11] 0 | [12] 0 | [13] 0 | [14] 0 | [15] 0

CC(C)[N@+]1(C)[C@@H]2CC[C@H]1C[C@@H](OC(=O)C(CO)c1ccccc1)C2 (stereo not given in full) [ipratropium]
inactive: [1] 0 | [2] 0 | [3] 0 | [4] 0 | [5] 0 | [6] 0 | [7] 0 | [8] 0 | [9] 0 | [10] 0 | [11] 0 | [12] 0 | [13] 0 | [14] 0 | [15] 0

C/C=C(/C(=C/C)c1ccc(O)cc1)c1ccc(O)cc1 [dienestrol]
inactive: [1] 0 | [2] 0 | [3] 0 | [4] 0 | [5] 0 | [6] 0 | [7] 0 | [8] 0 | [9] 0 | [10] 0 | [11] 0 | [12] 0 | [13] 0 | [14] 0 | [15] 0
